Shown are actives, neighbours in structure and some others; about 2.4% of the full set was active somewhere.
POLB inh – inhibitors of human DNA polymerase beta | AID 485314 | P06746 | Potency, µM (doses to about 114 µM), for the others: at the highest dose activity change, negative = inhibition, most hits filed as inhibitors | hit rate 1.3% among 340,000 | Pol beta primer extension/strand displacement, fluorescence kinetic; note: % is set by controls: 0 for no effect and ±100 for the full control effect
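Kinetic readout of DNA synthesis with strand displacement by Pol beta. Compound and 10 nM enzyme sit 15 min at room temperature; 50 nM substrate starts the reaction, read immediately and at 10 min.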
Pol eta inh – inhibitors of human DNA polymerase eta. Q9Y253. recombinant Pol eta, fluorescent DNA replication assay. Potency, µM (highest dose often 114 µM), inactives show at the highest dose activity change, negative = inhibition, most hits filed as inhibitors. hit rate 1.2% among 390,000; note: % is set by controls: 0 for no effect and ±100 for the full control effect
Target sequence (Q9Y253 whole entry, looked up): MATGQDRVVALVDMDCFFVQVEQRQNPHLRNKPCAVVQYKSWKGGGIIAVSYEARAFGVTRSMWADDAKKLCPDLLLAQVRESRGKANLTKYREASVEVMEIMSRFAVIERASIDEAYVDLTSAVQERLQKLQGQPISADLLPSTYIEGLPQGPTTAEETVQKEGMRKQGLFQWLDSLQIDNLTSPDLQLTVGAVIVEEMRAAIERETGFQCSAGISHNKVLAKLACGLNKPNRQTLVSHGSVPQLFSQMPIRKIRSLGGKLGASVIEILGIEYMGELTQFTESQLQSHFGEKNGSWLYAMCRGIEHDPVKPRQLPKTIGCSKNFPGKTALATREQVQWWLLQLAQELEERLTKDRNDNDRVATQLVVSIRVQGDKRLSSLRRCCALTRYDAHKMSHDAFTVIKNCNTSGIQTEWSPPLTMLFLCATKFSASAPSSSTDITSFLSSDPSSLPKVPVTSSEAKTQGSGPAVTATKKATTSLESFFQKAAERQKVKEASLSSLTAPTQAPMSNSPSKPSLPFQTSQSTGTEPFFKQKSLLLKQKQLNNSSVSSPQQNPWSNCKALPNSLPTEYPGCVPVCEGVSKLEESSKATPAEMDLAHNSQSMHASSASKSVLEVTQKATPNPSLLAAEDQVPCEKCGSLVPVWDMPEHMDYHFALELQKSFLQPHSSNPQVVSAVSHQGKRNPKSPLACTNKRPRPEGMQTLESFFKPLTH
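Fluorescent replication assay: 50 nM final substrate added after a 15 min room-temperature compound preincubation with 10 nM enzyme. Signal taken at 0 min and again at 10 min.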
GLS inh – glutaminase GLS (human) inhibition; O94925; GLS enzymatic activity, qHTS titration; Potency, µM (series often up to 45.5 µM), without a hit: at the highest dose activity change, negative = inhibition, hits mostly inhibitors; hit rate 0.21% among 410,000; AID 624170; note: % is set by controls: 0 for no effect and ±100 for the full control effect
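hKGA in 45 mM KH2PO4 (pH 8.2), 0.02% Tween-20 with compound, then 1mM L-Glutamine (stock as added) plus glutamate oxidase/HRP/Amplex red coupling mix. Fluorescence read initially and after 30 min at RT; signal change reflects glutamate formation.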
GCN5L2 inh – GCN5L2 (KAT2A) acetyltransferase inhibition; Q92830; GCN5L2 HAT assay, ThioGlo1 CoA-SH fluorescence; Potency, µM (doses to about 58.9 µM), inactives show at the top dose activity change, negative = inhibition, actives largely listed as inhibitors; hit rate 0.21% among 390,000; note: % is set by controls: 0 for no effect and ±100 for the full control effect
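Titration-based screen in which CoA formation is detected via maleimide probe ThioGlo1 (50uM) turning fluorescent on thiol reaction; substrates H3(1-25) 75uM and acetyl-CoA 70uM, GCN5L2 20nM, 20 min incubation at room temperature.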
POLK inh – DNA polymerase kappa (human) inhibition | Potency, µM (titrated, usually from 107 µM), without a hit: at the top dose activity, negative = inhibition, usual class: inhibitors | Q9UBT6 | AID 588579 | hit rate 0.53% among 400,000 | purified Pol kappa, fluorescent DNA synthesis assay, 10 min; note: % is set by controls: 0 for no effect and ±100 for the full control effect
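Kinetic fluorescence screen: compound preincubated 15 min RT with 10 nM enzyme; 50 nM substrate (final) initiates; reads at 0/10 min.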
Pol iota inh – DNA polymerase iota (human) inhibition. AID 588590. hit rate 1% among 390,000. Potency, µM (top dose mostly 115 µM), inactives show at the top dose activity, negative = inhibition, actives largely listed as inhibitors. Pol iota fluorescent replication assay, 10 min. Q9UNA4
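Pol iota at 10 nM preincubated 15 min with compounds at room temperature; reaction started with fluorescent substrate, 50 nM final. Fluorescence read kinetically at 0 and 10 min; buffer-only wells as negative control.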
Starred values were filed as active, the others as inactive; ! = a repeat was not active; [ ] = dose if it differs, or a comment. Calls come from the whole dose curve; as a rule, active = well fitted inhibition curve with a large enough effect; inconclusive = small, poorly fitted or top-dose-only effect, or another doubt; inactive = no such curve, though single readings can be large or run the other way. Potency is the fitted concentration of half-maximal effect.

`CC1CCn2c(nc3cc(C(=O)NCc4ccc(F)cc4)ccc32)C1` (stereo unspecified) gave POLB inh -0.1%, Pol eta inh 1.3%, GLS inh -2.8%, GCN5L2 inh -6.1%, POLK inh -8.3%[60.1 µM] and Pol iota inh 5.2%.
For Cc1nc2ccccc2n1CC(O)Cn1c2ccccc2c2ccccc21 (stereo unspecified) the results were POLB inh -1.7%, Pol eta inh -15.4%, GLS inh -3.1%, GCN5L2 inh -4.5%, POLK inh -25.5% and Pol iota inh 100µM*.
Cc1onc(-c2c(F)cccc2Cl)c1C(=O)N[C@@H]1C(=O)N2[C@H]1SC(C)(C)[C@H]2C(=O)O was read as GLS inh 3.55µM*, GCN5L2 inh -7.0% and POLK inh 3.7%[60.1 µM].
Nc1nonc1C(=O)N/N=C/c1ccc(-c2cccc(C(=O)O)c2)o1 was read as POLB inh 17.8µM* and GCN5L2 inh -5.8%.
Screening CCCN1CCC(=O)N(C(CSc2ccc(OC)cc2)CC(C)C)CC1 (stereo unspecified) returned POLK inh -2.3% and Pol iota inh -5.3%.
For CN(C)CCN(C(=O)/C=C/c1cccs1)c1nc2c(F)cc(F)cc2s1 the results were POLB inh 39.8µM*, Pol eta inh -38.2%, GLS inh 15.9%, GCN5L2 inh -15.5%, POLK inh -7.5% and Pol iota inh inconclusive.
For O=C(O)c1ccc2c3n(nc2c1)-c1ccc(Cl)cc1CO3 the results were POLB inh 20µM*, Pol eta inh 3.6%, GLS inh -1.7%, GCN5L2 inh 2.8%, POLK inh 31.6µM* and Pol iota inh 15.8µM*.
For C=Cc1c(C)/c2[n-]/c1=C\c1[n-]c(c(CC)c1C)/C=c1\[n-]c3c(c1C)C(=O)C(C(=O)[O-])C=3c1[n-]c(c(C)c1CCC(=O)[O-])\C=2.[Cu].[Na+].[Na+] (stereo unspecified) the results were GLS inh -128.2%, GCN5L2 inh 2.51µM* and POLK inh 0.891µM*.
Screening O=C(NNC(=O)c1cc2ccccc2o1)c1ccc(F)cc1 returned Pol eta inh 4.8%, GLS inh -0.9%, GCN5L2 inh -3.5%, POLK inh -16.0% and Pol iota inh 32.7%.
Screening Cc1cc(=O)n(CCCc2ccccc2)[nH]1 returned Pol eta inh -13.4%, GLS inh 4.3%, GCN5L2 inh -7.1%, POLK inh 12.4% and Pol iota inh 10µM*.
`O=C(O)/C=C/c1cccnc1` gave POLB inh -23.5%, Pol eta inh -11.4%, GLS inh -10.2%, GCN5L2 inh -16.5%, POLK inh -28.8% and Pol iota inh 10.1%.
Screening CC(=O)ON(C(C)=O)c1ccc(/C=C2/C=Cc3ccccc32)cc1 returned POLK inh -12.5% and Pol iota inh 8.2%.
`O=C(Nc1nc2nc(-c3ccccc3)cc(=O)n2[nH]1)c1ccc(Cl)cc1` gave POLB inh 22.4µM*, Pol eta inh -8.7%, GLS inh -10.6%, GCN5L2 inh -8.0%, POLK inh -17.7% and Pol iota inh -16.4%.
For C[C@@H]1O[C@@]2(CS1)CN1CCC2CC1 the results were GLS inh 0.2%.
O=[N+]([O-])c1ccc(O)c(Nc2ncnc3ccc(Br)cc23)c1 was read as POLB inh inconclusive, Pol eta inh -11.1%, GLS inh 9.2%, GCN5L2 inh inconclusive, POLK inh -13.4% and Pol iota inh 30.4%.
CCNc1ccccc1CP(=O)(c1ccccc1)c1ccccc1O (stereo unspecified) was read as POLB inh 50.1µM*, Pol eta inh 1.6%, GLS inh -18.1%, GCN5L2 inh -15.4%, POLK inh -38.5% and Pol iota inh 14.1µM*.
`Cc1ccc(C)c(SCC(=O)OC/C(O)=C(\C#N)c2nc3ccccc3[nH]2)c1` gave POLB inh inconclusive, Pol eta inh 44.7µM*, GLS inh 8.6%, GCN5L2 inh -6.0%, POLK inh -28.2% and Pol iota inh inconclusive.
`CCCCNC(=O)NS(=O)(=O)c1ccc(C(=O)O)cc1` gave GCN5L2 inh -7.8% and POLK inh 10.9%[60.1 µM].
`Cc1ccc(S(=O)(=O)NNC(=O)c2ccc(C(=O)N(c3ccccc3)c3ccccc3)cc2)cc1` gave POLK inh -9.2% and Pol iota inh -4.0%.
`Cc1ccc(OCc2cc(=O)n3c(-c4ccccc4)csc3n2)cc1` gave POLB inh 20µM*, Pol eta inh inconclusive, GLS inh -3.6%, GCN5L2 inh -23.4%, POLK inh inconclusive and Pol iota inh 56.2µM*.
For O=C(C[n+]1ccccc1Br)c1ccc2c(c1)CCCC2 the results were POLK inh inconclusive and Pol iota inh 70.8µM*.
`COc1ccc(NC(=O)CSc2nnc(NC(=O)NC3CCCCC3)s2)cc1OC` gave POLB inh -0.4%, Pol eta inh -7.2%, GLS inh 3.8%, GCN5L2 inh 0.0%, POLK inh -1.4%[60.1 µM] and Pol iota inh -9.5%.
For O=C1NC(=O)C2C3C=CC(C3)C12 (stereo unspecified) the results were GLS inh 11.1%, GCN5L2 inh 1.5% and POLK inh 0.3%[19.4 µM].
For N#CC1=C(N)C2=C(N3CCCCC3)CCCC2C1(C#N)C#N (stereo unspecified) the results were POLB inh -0.3%, Pol eta inh 4.3%, GLS inh -4.5%, GCN5L2 inh -9.6%, POLK inh 50.1µM* and Pol iota inh inconclusive.
Screening O=c1c(O)c(-c2ccccc2)oc2cccc(O)c12 returned GCN5L2 inh 3.4% and POLK inh -12.6%[60.1 µM].
For Cc1ccc(-n2c(SCC(=O)NCc3ccco3)nnc2-c2cccnc2)cc1 the results were POLB inh -3.5%, Pol eta inh -13.2%, GLS inh 9.9%, GCN5L2 inh 0.5%, POLK inh -9.7% and Pol iota inh -1.2%.
Cc1ccc(S(=O)(=O)c2c(C)cc(C)nc2Cl)cc1 was read as POLB inh 0.1%, Pol eta inh -12.5%, GLS inh 11.2µM*, GCN5L2 inh -6.5%, POLK inh -3.0% and Pol iota inh 18.7%.
For COc1cc(/C=C/C(=O)OCC(=O)N2CCN(S(=O)(=O)c3ccc(C)cc3C)CC2)ccc1O the results were POLB inh 35.5µM*, Pol eta inh 20µM*, GLS inh 3.4%, GCN5L2 inh -4.4%, POLK inh inconclusive and Pol iota inh inconclusive.
Cc1ccc(NC(=O)CSc2nnc(-c3ccccc3)n2C)cc1 was read as POLK inh 10.6% and Pol iota inh 22.9%.

Bioassay records: PubChem BioAssay, National Center for Advancing Translational Sciences (NCATS)
